According to PubChem BioAssay AID1159580 (chemical genetic matrix, 2015):
The campaign covered roughly 5,500 compounds. About 2,000 (36%) were called active. About 18% were inconclusive and are not listed. No stated cut-off is given here; in the data, active means normalized growth mostly below about 0.91 (no sharp cut-off); inconclusive means no clear call, values can overlap the other calls; inactive means mostly above about 0.92. Some of the results follow.

Experiment: chemical genetic growth profiling, strain panel (AID 1159580);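 further: tested at 20 µM; growth read once vehicle control cultures reached saturation at 30 °C; 1 = growth at the plate median or of vehicle wells; lower values mean less growth of the strain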
Settings: growth OD

Measured: normalized growth

C[C@H](N)[C@H](O)c1ccccc1
inactive: S. cerevisiae deletion strains, locus YBR021W, strain FUR4, hits give low values 0.997 | S. cerevisiae deletion strains, locus YBR229C, strain ROT2, hits give low values 1 | S. cerevisiae deletion strains, locus YCL029C, strain bik1, hits give low values 1 | S. cerevisiae deletion strains, locus YDL035C, strain GPR1, hits give low values 1.01 | S. cerevisiae deletion strains, locus YDL074C, strain BRE1, hits give low values 1.01 | S. cerevisiae deletion strains, locus YDL101C, strain DUN1, hits give low values 0.949 | S. cerevisiae deletion strains, locus YDL134C, strain PPH21, hits give low values 1 | S. cerevisiae deletion strains, locus YDL185W, strain tfp1, hits give low values 0.991 | S. cerevisiae deletion strains, locus YDL192W, strain arf1, hits give low values 1 | S. cerevisiae deletion strains, locus YDR101C, strain arx1, hits give low values 1 | S. cerevisiae deletion strains, locus YDR150W, strain NUM1, hits give low values 1.01 | S. cerevisiae deletion strains, locus YDR162C, strain NBP2, hits give low values 1.01 | S. cerevisiae deletion strains, locus YDR318W, strain mcm21, hits give low values 0.993 | S. cerevisiae deletion strains, locus YDR388W, hits give low values 0.993 | S. cerevisiae deletion strains, locus YDR502C, strain sam2, hits give low values 0.994 | S. cerevisiae deletion strains, locus YEL061C, strain CIN8, hits give low values 1 | S. cerevisiae deletion strains, locus YER110C, hits give low values 0.997 | S. cerevisiae deletion strains, locus YER155C, strain BEM2, hits give low values 0.998 | S. cerevisiae deletion strains, locus YER167W, strain BCK2, hits give low values 1 | S. cerevisiae deletion strains, locus YGL078C, strain dbp3, hits give low values 0.996 | S. cerevisiae deletion strains, locus YGL086W, strain mad1, hits give low values 0.991 | S. cerevisiae deletion strains, locus YGL248W, strain PDE1, hits give low values 1 | S. cerevisiae deletion strains, locus YGR078C, strain PAC10, hits give low values 1.01 | S. cerevisiae deletion strains, locus YGR135W, strain pre9, hits give low values 0.998 | S. cerevisiae deletion strains, locus YGR229C, strain SMI1, hits give low values 1 | S. cerevisiae deletion strains, locus YGR252W, strain gcn5, hits give low values 1.01 | S. cerevisiae deletion strains, locus YHR030C, strain SLT2, hits give low values 1 | S. cerevisiae deletion strains, locus YHR079C, strain IRE1 (second series), hits give low values 0.997 | S. cerevisiae deletion strains, locus YHR094C, strain hxt1, hits give low values 0.996 | S. cerevisiae deletion strains, locus YHR129C, strain ARP1, hits give low values 1.01 | S. cerevisiae deletion strains, locus YHR200W, strain rpn10, hits give low values 0.995 | S. cerevisiae deletion strains, locus YIL066C, strain RNR3, hits give low values 1 | S. cerevisiae deletion strains, locus YIL073C, strain SPO22, hits give low values 1.03 | S. cerevisiae deletion strains, locus YIL125W, strain kgd1, hits give low values 0.994 | S. cerevisiae deletion strains, locus YIR030C, strain dcg1, hits give low values 0.996 | S. cerevisiae deletion strains, locus YJL095W, strain BCK1, hits give low values 1.02 | S. cerevisiae deletion strains, locus YJL134W, strain LCB3, hits give low values 1 | S. cerevisiae deletion strains, locus YJL168C, strain set2, hits give low values 0.995 | S. cerevisiae deletion strains, locus YJL187C, strain SWE1 (second series), hits give low values 1.01 | S. cerevisiae deletion strains, locus YJR043C, strain POL32, hits give low values 0.982 | S. cerevisiae deletion strains, locus YKL009W, strain mrt4, hits give low values 0.989 | S. cerevisiae deletion strains, locus YKL068W, hits give low values 0.999 | S. cerevisiae deletion strains, locus YKL085W, strain MDH1 (second series), hits give low values 0.989 | S. cerevisiae deletion strains, locus YKL085W, strain MDH1, hits give low values 0.989 | S. cerevisiae deletion strains, locus YKL190W, strain CNB1, hits give low values 1 | S. cerevisiae deletion strains, locus YKR001C, strain vps1, hits give low values 0.99 | S. cerevisiae deletion strains, locus YLR039C, strain RIC1, hits give low values 0.993 | S. cerevisiae deletion strains, locus YLR058C, strain SHM2, hits give low values 1 | S. cerevisiae deletion strains, locus YLR102C, strain apc9, hits give low values 1 | S. cerevisiae deletion strains, locus YLR262C, strain YPT6, hits give low values 1.01 | S. cerevisiae deletion strains, locus YLR268W, strain sec22, hits give low values 0.99 | S. cerevisiae deletion strains, locus YLR330W, strain CHS5, hits give low values 0.999 | S. cerevisiae deletion strains, locus YLR342W, strain FKS1 (second series), hits give low values 1.01 | S. cerevisiae deletion strains, locus YLR371W, strain rom2, hits give low values 1 | S. cerevisiae deletion strains, locus YLR418C, strain cdc73, hits give low values 0.978 | S. cerevisiae deletion strains, locus YML016C, strain PPZ1, hits give low values 1 | S. cerevisiae deletion strains, locus YML032C, strain rad52, hits give low values 0.984 | S. cerevisiae deletion strains, locus YML124C, strain tub3, hits give low values 0.998 | S. cerevisiae deletion strains, locus YMR078C, strain ctf18, hits give low values 0.993 | S. cerevisiae deletion strains, locus YMR223W, strain ubp8, hits give low values 1 | S. cerevisiae deletion strains, locus YMR263W, strain SAP30, hits give low values 1 | S. cerevisiae deletion strains, locus YMR307W, strain GAS1, hits give low values 0.983 | S. cerevisiae deletion strains, locus YNL067W, strain RPL9B, hits give low values 1 | S. cerevisiae deletion strains, locus YNL128W, strain TEP1, hits give low values 1.01 | S. cerevisiae deletion strains, locus YNL153C, strain GIM3, hits give low values 1 | S. cerevisiae deletion strains, locus YNL233W, strain BNI4, hits give low values 0.996 | S. cerevisiae deletion strains, locus YNL250W, strain rad50, hits give low values 0.984 | S. cerevisiae deletion strains, locus YNL271C, strain bni1, hits give low values 0.998 | S. cerevisiae deletion strains, locus YNL298W, strain CLA4, hits give low values 1 | S. cerevisiae deletion strains, locus YNL307C, strain MCK1, hits give low values 0.999 | S. cerevisiae deletion strains, locus YNL322C, strain KRE1, hits give low values 1 | S. cerevisiae deletion strains, locus YNR052C, strain pop2, hits give low values 1 | S. cerevisiae deletion strains, locus YOL006C, strain TOP1, hits give low values 1.02 | S. cerevisiae deletion strains, locus YOL012C, strain htz1 1.73 | S. cerevisiae deletion strains, locus YOL147C, strain pex11, hits give low values 0.996 | S. cerevisiae deletion strains, locus YOR061W, strain CKA2, hits give low values 0.998 | S. cerevisiae deletion strains, locus YOR069W, strain VPS5, hits give low values 1 | S. cerevisiae deletion strains, locus YOR136W, strain idh2, hits give low values 0.996 | S. cerevisiae deletion strains, locus YOR144C, strain elg1, hits give low values 0.995 | S. cerevisiae deletion strains, locus YOR184W, strain ser1, hits give low values 0.985 | S. cerevisiae deletion strains, locus YOR316C, strain cot1, hits give low values 0.999 | S. cerevisiae deletion strains, locus YPL055C, strain LGE1, hits give low values 1.01 | S. cerevisiae deletion strains, locus YPR119W, strain clb2, hits give low values 0.999 | S. cerevisiae deletion strains, locus YPR141C, strain kar3, hits give low values 0.996 | S. cerevisiae deletion strains, locus YPR163C, strain tif3, hits give low values 0.994 | S. cerevisiae deletion strains, locus YPR167C, strain met16, hits give low values 1 | S. cerevisiae deletion strains, strain wtn01, hits give low values 0.983 | S. cerevisiae strains, strain wild type, hits give low values 1
